Bioassay records: PubChem, National Center for Advancing Translational Sciences (NCATS)
Tb PYK inh = T. brucei pyruvate kinase inhibition; Q57TT1; TbPYK enzyme, Kinase-Glo Plus ATP luminescence, 45 min; Potency, µM (highest dose often 76.8 µM), for inactives: at the top dose activity, negative = inhibition, most hits filed as inhibitors; 410,000 tested, 0.12% active; AID 624173; also: nearly all actives have a fitted effect of over 50% in size
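Readout: single end-point luminescence (Kinase-Glo Plus, 10 min). Reaction conditions were TbPYK/substrate plus 130 uM ADP, 45 min at RT, pH 7.2 TEA buffer. No-enzyme wells served as controls, and data were normalized before concentration-response fitting.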
FMDV antiviral = antivirals against foot and mouth disease virus; FMDV antiviral cell-based qHTS; Potency, µM (highest dose often 57.9 µM), for inactives: top-dose activity change, negative = inhibition, usual class: inhibitors; AID 1159524; 410,000 tested, 1.2% active; calls by dose curve; tested in HEK293T cells; also: read-out not given here; nearly all actives have a fitted effect of over 45% in size
Sm TGR inh = S. mansoni TGR enzyme inhibition; Q962Y6; purified TGR, DTNB reduction, TNB absorbance 405 nm; Potency, µM (series often up to 114 µM), inactives show at the top dose activity change, negative = inhibition, most hits filed as inhibitors; 360,000 tested, 3% active; AID 485364; also: nearly all actives have a fitted effect of over 60% in size
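First, TGR (20 nM dispensed) and NADPH were mixed with compound. Second, a 15 min room-temperature incubation followed. Third, further NADPH and then DTNB were added to start the reaction. Finally, TNB absorbance was monitored kinetically.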
RE007 growth inh = less growth of the S. pombe RE007 Vpr strain; S. pombe RE007 Vpr strain, BacTiter-Glo ATP luminescence, 24 h; Potency, µM (doses to about 92.2 µM), without a hit: at the top dose activity change, negative = less growth, most hits filed as inhibitors; 360,000 tested, 0.21% active; AID 651644; active = well fitted falling curve with a large enough effect; inconclusive = small, poorly fitted or top-dose-only effect; inactive = no such curve, though single readings can be large or run the other way; also: nearly all actives have a fitted effect of over 50% in size
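Fission yeast RE007 carrying one integrated HIV-1 vpr copy, seeded at OD 0.01 in PMG+AL medium with 23 nL pinned compound. Grown 24 h at 30 degrees; viability read by BacTiter-Glo luminescence after 5 min.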
The depositor's hits bear a star; ? = inconclusive; nt = not tested or not shown. Sampled rows, rich in hits. Any-hit rate of the full collection: about 3.7%. Unless noted, calls follow the shape of the dose curve; as a rule, active = well fitted curve in the direction sought with a large enough effect; inconclusive = small, poorly fitted or top-dose-only effect, or another doubt; inactive = no such curve, though single readings can be large; an effect the other way counts as inactive or inconclusive. % is scaled to controls: 0 for no effect and ±100 for the full control effect; potency is read from the fitted curve at half-maximal effect.

SMILES	Tb PYK inh	FMDV antiviral	Sm TGR inh	RE007 growth inh
Cc1nn(CC(=O)Nc2ccc3c(c2)nc2n3CCOC2)c(=O)c2ccccc12	12.0%	-14.0%	5.6%	11.7%
COC(=O)CSc1nc2sc3c(c2c(=O)n1-c1ccccc1)CCN(C)C3	-4.0%	-2.5%	35.5µM*	-4.3%
O=c1ccc(-c2ccc(S(=O)(=O)Nc3cccc(Br)c3)o2)n[nH]1	-10.6%	27.0%	50.1µM*	-7.7%
CCOC(=O)c1c(C)oc2c1c(C=NCCO)c(O)c1ccccc12	-5.0%	?	39.8µM*	14.0%
COc1ccccc1N1CCN(C(=O)c2ccc(CS(=O)(=O)c3ccccc3OC)o2)CC1	6.7%	?	28.2µM*	10.8%
CC1=C(C(=O)Nc2cccnc2)C(c2ccccc2)n2nc(-c3ccc(O)cc3)nc2N1 (stereo not drawn)	0.2%	6.9%	1.3%	nt
Cc1nc2ccc(NC(=O)c3ccc(S(=O)(=O)N(C)c4ccccc4)cc3)cc2s1	5.4%	22.4µM*	-9.7%	3.1%
C#CCSc1nnc(CSc2nc3ccccc3s2)n1-c1ccccc1	-11.0%	-18.1%	50.1µM*	13.8%
O=C(Cn1nc(-c2ccccc2)c2cnc3ccc(F)cc3c21)NC1CCCC1	2.0%	13.1%	3.8%	nt
CC#CC[N+](C)(C)CCCCCCCCCCCC	-1.0%	12.6µM*	3.8%	?
CC(C)(C)n1cc(C(=O)c2ccc3ccccc3c2O)cn1	-0.7%	15.8µM*	-0.5%	-22.4%
CC(C)C1Nc2ccc(C(=O)O)cc2C2C=CCC21 (stereo not drawn)	?	-19.5%	20µM*	3.3%
COc1cccc(OCCCN2CCN(S(=O)(=O)c3ccc(NC(C)=O)cc3)CC2)c1	0.5%	14.1µM*	17.9%	-9.6%
Cc1ccc2c(c1)N(Cc1cccc(F)c1)C(=O)C(C)O2 (stereo not drawn)	3.3%	2.1%	3.7%	-11.1%
CCOC(=O)[C@]12Cc3cc(C)ccc3[C@H]1N(C)C(=O)c1ccccc12	-1.3%	-29.8%	nt	11.1%
Cc1ccc(N(CC(=O)Nc2ccc(F)cc2F)S(=O)(=O)c2cccs2)cc1	-12.0%	0.0%	-1.8%	nt
CCOc1ccc(S(=O)(=O)N/N=C(\C)Cc2ccc(OC)cc2)cc1	4.4%	34.6%	31.6µM*	4.1%
O=C1CC(c2nc3ccccc3[nH]2)CN1c1cccc(Cl)c1 (stereo not drawn)	-11.9%	0.0%	-0.7%	nt
Cc1cc(C)nc(N(C#N)CN2C(=O)c3ccccc3S2(=O)=O)n1	-1.2%	39.8µM*	-13.0%	4.8%
Cc1cc2ccccn2c1C(=O)Nc1ccccc1	-4.7%	19.2%	8.8%	-16.0%
COc1ccc(-c2nc3cc(F)ccc3cc2CN(C(=O)c2cccc(OC)c2)C2CC2)cc1	nt	-11.5%	nt	nt
C=C(C)CSc1nc(N)c(C#N)c(-c2ccc(C)cc2)c1C#N	7.1%	nt	35.5µM*	-4.3%
O=C(NC(=S)Nc1ccc(F)cc1)c1ccc2c(c1)OCCO2	-2.9%	-0.3%	11.2µM*	-8.5%
Cc1cc(Br)cn2c(Cc3ccccc3)c(-c3ccco3)nc12	-3.2%	2.4%	nt	-8.4%
CC1=NNC(=O)/C1=C\c1cn(-c2ccccc2)nc1-c1cccs1	-11.1%	10µM*	2.3%	-2.2%
SMILES	Tb PYK inh	FMDV antiviral	Sm TGR inh	RE007 growth inh
CCc1ccc(N2C(=O)CC(N3CCN(c4ccccn4)CC3)C2=O)cc1 (stereo not drawn)	2.8%	-17.0%	22.4µM*	?
CCCCCc1c(-c2ccccc2F)ncn1CCc1ccccc1OC	-6.3%	31.6µM*	nt	-17.8%
COc1cc(NCCCC(C)N)c2ncccc2c1 (stereo not drawn)	-14.2%	-18.5%	35.5µM*	-21.7%
Cn1nnnc1Sc1ncnc2scc(-c3cccs3)c12	-23.5%	22.4µM*	3.55µM*	nt
CNC(=O)OCc1nc(SSC(C)(C)C)n(C)c1COC(=O)NC	-6.9%	35.5µM*	nt	-1.7%
Cc1ccc(CNC(=O)C(=O)NCC(c2ccco2)S(=O)(=O)c2cccs2)cc1 (stereo not drawn)	2.9%	-22.5%	?	nt
Cc1cc(C)cc(N2C(=O)NC(=O)/C(=C\c3cc(C)n(C)c3C)C2=O)c1	-0.6%	-18.3%	nt	11.1%
Cc1cccc(Cc2c(C)nc3nc(SCC(=O)NCc4ccc(F)cc4)nn3c2C)c1	0.3%	-29.1%	-1.5%	nt
Cn1c(=O)c(-c2cccc(C#N)c2)nc2cnc(Oc3ccccc3)nc21	nt	-7.1%	nt	nt
CC(C)Sc1nc(SCC(=O)NCc2ccco2)c2c3c(sc2n1)COC(C)(C)C3	2.0%	?	28.2µM*	11.8%
CCOc1cc(N2CCOCC2)c(OCC)cc1NC(C)C(=O)N1CCN(CC)CC1 (stereo not drawn)	4.9%	-6.2%	-33.0%	-15.0%
Cc1ccc(S(=O)(=O)c2nc(-c3ccccc3F)oc2NCc2ccccc2)cc1	-6.9%	36.0%	47.7%	nt
Oc1[nH]c2ccccc2c1N=NC(=S)N1CCOCC1	?	?	-18.6%	8.9%
COc1cc(CN(C)CC2CCCN(CCc3cccc(C(F)(F)F)c3)C2)ccc1O (stereo not drawn)	-3.9%	-22.2%	28.2µM*	1.1%
COc1ccc(N2C(=O)[C@@H]3C[C@H]2CN3Cc2cccn2-c2ccccn2)cc1Cl	nt	-5.4%	nt	nt
Cc1ccccc1CCNC(=O)c1ccc(NC(=O)N2CC(C)Sc3ccccc32)cc1 (stereo not drawn)	-4.9%	-23.5%	1.4%	nt
COCc1ccc(CN2CCOc3ccc(C4=CCCCC4)cc3C2)o1	nt	-7.6%	nt	nt
CC(=O)C1=C(c2ccc(Cl)cc2)N(C(C)=O)n2c(nnc2C2CCCCC2)S1	0.0%	?	3.9%	nt
Cc1cc(C(=O)COC(=O)c2cccc(NS(C)(=O)=O)c2)c(C)n1CC1CCCO1 (stereo not drawn)	4.4%	11.2µM*	nt	-1.8%
O=C(O)c1ccc(NC2CC(=O)N(Cc3ccccc3)C2=O)cc1 (stereo not drawn)	2.7%	6.5%	28.2µM*	-3.8%
CCn1c(C(=O)N2CCC(C(=O)NCCc3ccc(C)cc3)CC2)cc2sccc21	-9.0%	?	7.2%	nt
COC(=O)C1=C(C)NC(=O)/C1=C\c1cc(C)n(-c2ccccc2)c1C	-6.3%	14.9%	28.2µM*	?
CCc1ccc(NC(=O)CSC2=Nc3ccccc3C3=NC(CCC(=O)NCc4ccco4)C(=O)N23)cc1 (stereo not drawn)	-0.6%	-29.1%	1.1%	nt
Cc1ccc(CS(=O)(=O)c2ccc(C(=O)N3CCN(c4ccccn4)CC3)cc2[N+](=O)[O-])cc1	-1.5%	15.8µM*	31.6µM*	-4.9%
O=C(CCNc1cc(Cl)cc(Cl)c1)c1cccs1	0.0%	nt	?	-23.5%
CCOC(=O)N1CCN(C(=O)c2ccc(CS(=O)(=O)c3c(Cl)cccc3Cl)o2)CC1	-3.8%	-27.0%	44.7µM*	3.3%
O=C(C1CCC(CNS(=O)(=O)c2ccc(Br)s2)CC1)N1CCN(c2ccccc2)CC1 (stereo not drawn)	3.5%	?	2.5%	nt
Nc1c(C(=O)Nc2ccccc2F)sc2nc(-c3ccco3)ccc12	-5.3%	?	2.82µM*	-12.8%
